Laboratory results taken from PubChem BioAssay (Tox21).
“And” between values parts separate entries of the source, which are not always exact repeats. Equal values may be shown once. Values without a mark were called inactive. Where a call stands in place of a potency, no number is given. The source made the active and inactive calls. Unless noted, calls follow the shape of the full dose curve.

Experiments:
[1] = qHTS assay to identify small molecule antagonists of the thyroid receptor (TR) signaling pathway (AID 743065; active = well fitted curve in the direction sought with a large enough effect in the repeat runs; inconclusive = weak or mixed curves; inactive = no such curve, though single readings can be large; an effect the other way counts as inactive or inconclusive; also: nearly all actives have a fitted effect of over 55% in size; also: potency is read from the fitted curve at half-maximal effect)
How it was run: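 Antagonism measured as loss of luciferase signal in GH3 cells stably carrying a TRE-luciferase reporter, co-treated with compound and T3 (1 nM final) for 23.5 h at 37 C. Viability was read in the same well by CellTiter-Fluor.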

[2] = system: thyroid hormone receptor (rat, GH3 cells); experiment: qHTS assay to identify small molecule agonists of the thyroid receptor (TR) signaling pathway (AID 743066); also: potency is read from the fitted curve at half-maximal effect
[3] = biological target: Estrogen receptor (Homo sapiens) (UniProt P03372); experiment: qHTS assay to identify small molecule antagonists of the estrogen receptor alpha (ER-alpha) signaling pathway (AID 743069; active = well fitted curve in the direction sought with a large enough effect in the signal ratio in the repeat runs, not every such curve was filed as active; inconclusive = weak or mixed curves, or effect the other way; inactive = no such curve, though single readings can be large or run the other way; the % refers to the signal ratio; also: potency is read from the fitted curve at half-maximal effect)
Chain of Estrogen receptor (Homo sapiens) (P03372 whole entry, looked up): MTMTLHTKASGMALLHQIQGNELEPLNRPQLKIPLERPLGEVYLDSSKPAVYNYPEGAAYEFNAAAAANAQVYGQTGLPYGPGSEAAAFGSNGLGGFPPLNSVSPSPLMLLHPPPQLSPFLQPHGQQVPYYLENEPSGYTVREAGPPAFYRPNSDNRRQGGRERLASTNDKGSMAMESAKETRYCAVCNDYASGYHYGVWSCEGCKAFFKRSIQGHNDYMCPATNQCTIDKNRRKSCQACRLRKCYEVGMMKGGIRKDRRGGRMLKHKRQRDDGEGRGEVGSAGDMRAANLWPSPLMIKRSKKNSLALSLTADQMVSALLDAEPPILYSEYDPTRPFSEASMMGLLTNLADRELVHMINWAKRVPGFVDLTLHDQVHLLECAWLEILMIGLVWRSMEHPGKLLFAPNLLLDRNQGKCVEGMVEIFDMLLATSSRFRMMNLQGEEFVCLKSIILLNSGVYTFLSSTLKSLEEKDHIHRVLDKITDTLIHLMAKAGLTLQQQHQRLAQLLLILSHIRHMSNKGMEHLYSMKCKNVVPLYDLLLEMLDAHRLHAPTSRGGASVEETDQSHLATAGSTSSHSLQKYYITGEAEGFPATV
How it was run: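 Compound effects are measured against 17beta-estradiol stimulation in HEK293 cells with a UAS-controlled beta-lactamase reporter for ER-alpha. Exposure lasts 18 hr at 37C; LiveBLAzer B/G FRET substrate follows for 2 hr at room temperature.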

[4] = biological target: Estrogen receptor (Homo sapiens) (UniProt P03372); experiment: qHTS assay to identify small molecule agonists of the estrogen receptor alpha (ER-alpha) signaling pathway (AID 743075)
[5] = biological target: Estrogen receptor (Homo sapiens) (UniProt P03372); experiment: qHTS assay to identify small molecule agonists of the estrogen receptor alpha (ER-alpha) signaling pathway using the BG1 cell line (AID 743079; active = well fitted curve in the direction sought with a large enough effect in the repeat runs; inconclusive = weak or mixed curves; inactive = no such curve, though single readings can be large; an effect the other way counts as inactive or inconclusive; also: nearly all actives have a fitted effect of over 20% in size; also: potency is read from the fitted curve at half-maximal effect)
Aromatase (Homo sapiens) = Aromatase (Homo sapiens) (UniProt P11511); experiment: qHTS assay to identify aromatase inhibitors (AID 743083; active = well fitted curve in the direction sought with a large enough effect in the repeat runs; inconclusive = weak or mixed curves; inactive = no such curve, though single readings can be large; an effect the other way counts as inactive or inconclusive; also: nearly all actives have a fitted effect of over 55% in size; also: potency is read from the fitted curve at half-maximal effect)
Chain of Aromatase (Homo sapiens) (P11511 whole entry, looked up): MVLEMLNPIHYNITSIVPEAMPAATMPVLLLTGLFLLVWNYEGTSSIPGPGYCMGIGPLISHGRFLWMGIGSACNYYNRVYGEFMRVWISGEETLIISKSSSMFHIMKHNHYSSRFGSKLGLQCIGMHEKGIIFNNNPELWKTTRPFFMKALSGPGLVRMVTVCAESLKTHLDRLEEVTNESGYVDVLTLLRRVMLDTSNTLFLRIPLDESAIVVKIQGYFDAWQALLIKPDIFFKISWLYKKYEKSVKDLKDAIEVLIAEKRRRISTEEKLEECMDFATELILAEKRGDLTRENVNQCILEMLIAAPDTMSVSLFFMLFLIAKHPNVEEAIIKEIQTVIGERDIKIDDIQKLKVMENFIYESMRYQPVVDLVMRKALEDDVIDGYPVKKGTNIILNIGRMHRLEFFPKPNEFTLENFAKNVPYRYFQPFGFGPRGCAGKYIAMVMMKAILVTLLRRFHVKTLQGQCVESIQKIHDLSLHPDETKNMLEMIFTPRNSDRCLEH

[6] = qHTS assay to identify small molecule antagonists of the estrogen receptor alpha (ER-alpha) signaling pathway - cell viability counter screen (AID 743074);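 also: HEK293 cells carrying ER-alpha-UAS-bla reporter stimulated with 17beta-estradiol; nearly all actives have a fitted effect of over 45% in size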; also: potency is read from the fitted curve at half-maximal effect
[7] = qHTS assay to identify small molecule antagonists of the estrogen receptor alpha (ER-alpha) signaling pathway using the BG1 cell line - cell viability counter screen (AID 743081; active = well fitted curve in the direction sought with a large enough effect in the repeat runs; inconclusive = weak or mixed curves; inactive = no such curve, though single readings can be large; an effect the other way counts as inactive or inconclusive;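 also: compound given together with 17beta-estradiol as the ER stimulus; nearly all actives have a fitted effect of over 45% in size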; also: potency is read from the fitted curve at half-maximal effect)
[8] = qHTS assay to identify small molecule antagonists of the estrogen receptor alpha (ER-alpha) signaling pathway using the BG1 cell line (AID 743080);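 also: BG1 cells stimulated with 17beta-estradiol alongside compound; series mostly up to about 70 µM; nearly all actives have a fitted effect of over 25% in size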
How it was run: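 BG1-Luc-4E2 cells (endogenous full-length ER-alpha, stable 4×ERE-luciferase) were starved 5 days in phenol-red-free medium with 10% charcoal-stripped FBS, plated 24 h, then given compound plus 17beta-estradiol for 21.5 h at 37 C; ONE-Glo luminescence read after 30 min.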

Row | Structure (SMILES) | Potency [1] | Potency [2] | Potency [3] | Potency [4] | Potency [5] | Potency (Aromatase (Homo sapiens)) | Potency [6] | Potency [7] | Potency [8]
1 | C=CC(=O)OCCOCCOC(=O)C=C | 68.9 µM (active) | inactive | 61.9 µM [inconclusive] (active) | inactive | 6.14 µM (active) | 13.7 µM (active) | – | – | –
2 | CCCCCCCCCc1ccc(OCCOCCO)cc1 | 18.8 µM (active) | inactive | – | – | – | 22.8 µM (active) | 15.1 µM (active) and 16.3 µM (active) | 15 µM (active) | –
3 | C=C(C)C(=O)OCCOCC | inactive | inactive | inactive | inactive | inactive | inactive | inactive | inactive | –
4 | COc1cc2nc(N3CCN(C(=O)C4COc5ccccc5O4)CC3)nc(N)c2cc1OC (stereo not given) | 29.8 µM (active) | inactive | – | – | – | – | inactive | inactive | –
5 | CC/C=C\CCOC(=O)CC | inactive | inactive | – | – | – | inactive | inactive | inactive | –
6 | O=C(O)c1ccc(-n2nc(-c3ccccc3O)nc2-c2ccccc2O)cc1 | 29.8 µM (active) | – | 16.9 µM [inconclusive] (active) | inactive | – | – | inactive | inactive | –
7 | Clc1ccc(Cn2c(CN3CCCC3)nc3ccccc32)cc1 | 11.4 µM (active) | inactive | – | – | – | inactive | inactive | inactive | –
8 | CCO[C@H](Cc1ccc(OCCc2ccc(OS(C)(=O)=O)cc2)cc1)C(=O)O | inactive | inactive | inactive | inactive | inactive | inactive | – | inactive | –
9 | CCCOC(C(=O)OC1CCN(C)CC1)(c1ccccc1)c1ccccc1 | 26.6 µM (active) | – | inactive | inactive | inactive | inactive | inactive | – | –
10 | C=C1C(=C/C=C2\CCC[C@]3(C)[C@@H]([C@H](C)/C=C/[C@@H](O)C4CC4)CC[C@@H]23)C[C@@H](O)C[C@@H]1O | 26.6 µM (active) | – | 21.3 µM [inconclusive] (active) | inactive | inactive | inactive | inactive | inactive | –
11 | COc1ccc(-c2nc3ccc(C4=NNC(=O)CC4C)cc3[nH]2)cc1 (stereo not given) | 23.7 µM (active) | inactive | – | – | – | inactive | inactive | inactive | –
12 | C#CCN(C)CCCOc1ccc(Cl)cc1Cl | inactive | inactive | inactive | inactive | 29.8 µM (active) | inactive | inactive | inactive | –
13 | CCCCO | inactive | inactive | – | – | – | inactive | inactive | inactive | –
14 | CCCCCCCCCCCCCCCCCCOS(=O)(=O)O | 48.6 µM (active) | inactive | – | inactive | inactive | – | inactive | inactive | inactive
15 | Nc1ncn([C@H]2C[C@H](O)[C@@H](CO)O2)c(=O)n1 | inactive | 3.35 µM (active) | – | – | – | inactive | inactive | inactive | –
16 | O=C(O)C1(C(=O)Nc2ccc(Cl)cc2Cl)CC1 | 68.6 µM (active) | inactive | – | inactive | inactive | inactive | – | inactive | –
17 | CCOC(=O)NCCOc1ccc(Oc2ccccc2)cc1 | inactive | inactive | 38.9 µM [inhibitor] (active) | – | – | – | inactive | inactive | –
18 | CCC(C)O (stereo not given) | inactive | inactive | – | – | – | – | – | inactive | –
19 | Cc1oc(-c2ccccc2)nc1CCOc1cccc2c1ccn2CCC(=O)O | – | inactive | – | inactive | inactive | inactive | inactive | inactive | inactive

Row | Structure (SMILES) | Potency [1] | Potency [2] | Potency [3] | Potency [4] | Potency [5] | Potency (Aromatase (Homo sapiens)) | Potency [6] | Potency [7] | Potency [8]
20 | O=C(Cl)c1cc(C(=O)Cl)cc(C(=O)Cl)c1 | – | inactive | inactive | inactive | inactive | – | inactive | inactive | inactive
21 | C[N+]1(CC2COC(c3ccccc3)(C3CCCCC3)O2)CCCCC1 (stereo not given) | – | – | inactive | inactive | inactive | inactive | inactive | inactive | –
22 | Cc1oc2c(NC(=O)c3c(Cl)cccc3Cl)cccc2c1C(C)(C)O | – | inactive | 43.6 µM [inhibitor] (active) | inactive | – | – | – | inactive | –
23 | CCCCC | – | inactive | – | – | – | – | inactive | inactive | –
24 | CCC(CC)Nc1ccc(C)c(C)c1 | – | inactive | inactive | inactive | inactive | inactive | inactive | inactive | inactive
25 | CN1CCC(N(Cc2cccs2)c2ccccc2)CC1 | – | inactive | inactive | inactive | inactive | inactive | inactive | inactive | inactive
26 | CC(=O)[O][Al] | – | inactive | – | – | – | inactive | inactive | inactive | –
27 | CCCNCC(O)COc1ccccc1C(=O)CCc1ccccc1 (stereo not given) | – | – | – | – | – | – | inactive | inactive | –
28 | COc1cc2c(cc1OC)C(C(C(=O)N(CCc1ccc(OC)c(OC)c1OC)CCc1ccc(OC)c(OC)c1OC)c1ccccc1)=NCC2 (stereo not given) | – | inactive | – | – | – | inactive | inactive | – | –
29 | CCCCCCCCCCCCCCCCOS(=O)(=O)O | – | inactive | inactive | inactive | inactive | inactive | inactive | inactive | inactive
30 | CN(Cc1ccc(C(C)(C)C)cc1)Cc1cccc2ccccc12 | – | inactive | inactive | inactive | inactive | inactive | inactive | inactive | –
31 | CCCCC1=NC2(CCCC2)C(=O)N1Cc1ccc(-c2ccccc2-c2nn[nH]n2)cc1 | – | – | inactive | inactive | inactive | inactive | inactive | inactive | –
32 | Cc1cccc(C)c1OCC(=O)N[C@@H](Cc1ccccc1)[C@@H](O)C[C@H](Cc1ccccc1)NC(=O)[C@H](C(C)C)N1CCCNC1=O | – | – | 21.3 µM [inconclusive] (active) | inactive | inactive | – | – | – | inactive
33 | c1ccc(CNCCNCc2ccccc2)cc1 | – | inactive | inactive | inactive | inactive | inactive | inactive | inactive | inactive
34 | O=C(O)c1ccco1 | – | inactive | inactive | inactive | inactive | inactive | inactive | inactive | inactive
35 | Cc1cccc(Nc2ccccc2)c1 | – | inactive | – | – | – | – | inactive | inactive | –
36 | CCCCCCCCCOS(=O)(=O)O | – | inactive | inactive | inactive | 34.4 µM (active) | inactive | inactive | inactive | inactive
37 | C[C@H]1C[C@H]2[C@@H]3CCC4=CC(=O)C=C[C@]4(C)[C@@]3(Cl)[C@@H](O)C[C@]2(C)[C@@]1(O)C(=O)CO | – | inactive | – | inactive | inactive | inactive | inactive | inactive | –
38 | CCC(C)c1cc(C(C)(C)C)c(O)c(C(C)(C)C)c1 (stereo not given) | – | 10.7 µM (active) | – | – | – | – | inactive | inactive | –

Row | Structure (SMILES) | Potency [1] | Potency [2] | Potency [3] | Potency [4] | Potency [5] | Potency (Aromatase (Homo sapiens)) | Potency [6] | Potency [7] | Potency [8]
39 | C#Cc1cccc(Nc2ncnc3cc(OCCOC)c(OCCOC)cc23)c1 | – | inactive | – | inactive | inactive | 18.8 µM (active) | – | – | inactive
40 | C/C=C/C=C/CO | – | inactive | – | – | – | inactive | inactive | inactive | –
41 | OC(C#CCN1CCCC1)(c1ccccc1)c1ccccc1 | – | inactive | – | – | – | inactive | inactive | – | –
42 | CCC(C)(C)CC | – | inactive | – | – | – | – | inactive | inactive | –
43 | O=C1CCCCCCCCCCCC(=O)OCCO1 | – | inactive | inactive | inactive | inactive | 48.6 µM (active) | inactive | inactive | inactive
44 | CC(C)=CCC/C(C)=C/CC/C(C)=C/CO | – | inactive | – | – | – | – | inactive | inactive | –
45 | CC(C)(O)c1ccc(CNC(=O)c2cccnc2Oc2ccc(F)cc2)cc1 | – | inactive | – | – | – | – | inactive | inactive | –
46 | C1CCCNCCC1 | – | inactive | – | – | – | inactive | inactive | inactive | –
47 | O=P(O)(OCc1ccccc1)OCc1ccccc1 | – | – | inactive | inactive | inactive | inactive | inactive | inactive | inactive
48 | CC1=CC=C(C(C)C)CC1 | – | – | inactive | inactive | inactive | inactive | inactive | inactive | –
49 | Cc1cc(C(=O)O)ccc1[N+](=O)[O-] | – | inactive | – | inactive | inactive | inactive | inactive | inactive | –
50 | CC[N+]1(CC)CCC(=C(c2ccccc2)c2ccccc2)C1C (stereo not given) | – | – | – | – | – | inactive | – | – | –
51 | O=S(c1cc(Cl)cc(Cl)c1O)c1cc(Cl)cc(Cl)c1O | – | inactive | – | inactive | inactive | inactive | inactive | inactive | –
52 | OC(CN1CCC(Cc2ccc(F)cc2)CC1)c1ccc(Cl)cc1 (stereo not given) | – | inactive | – | – | – | inactive | inactive | inactive | –
53 | COc1cccc(N(C)C(=S)Oc2ccc3c(c2)CCCC3)n1 | – | inactive | – | inactive | – | inactive | – | inactive | –
54 | O=C(CS)Nc1ccccc1 | – | inactive | 15.1 µM [inconclusive] (active) | inactive | 21.1 µM (active) | inactive | inactive | – | inactive
55 | CC[N+](C)(CC)CCOC(=O)C(O)(c1ccccc1)C1CCCCC1 (stereo not given) | – | inactive | inactive | inactive | – | inactive | inactive | inactive | –
56 | O=C(Nc1ccc(S(=O)(=O)N2CCOCC2)cc1)c1cc(Cl)ccc1NS(=O)(=O)c1ccc(Cl)s1 | 18.8 µM (active) | – | – | inactive | inactive | inactive | – | inactive | –
